SENP8 block-1: human SENP8 protease inhibitors, primary screen, biochemical, fluorescence, Nedd8 protein substrate, uHTS | Sentrin-specific protease 8 (Homo sapiens), Q96LD8 | recombinant SENP8 | inhibition, % at 20 µM | actives 0.64% (n = 360,000) | AID 602440, 2012; in the data active = inhibition mostly above about 40%, no sharp cut-off; inactive = mostly below about 27%
Target sequence (Q96LD8 whole entry, looked up): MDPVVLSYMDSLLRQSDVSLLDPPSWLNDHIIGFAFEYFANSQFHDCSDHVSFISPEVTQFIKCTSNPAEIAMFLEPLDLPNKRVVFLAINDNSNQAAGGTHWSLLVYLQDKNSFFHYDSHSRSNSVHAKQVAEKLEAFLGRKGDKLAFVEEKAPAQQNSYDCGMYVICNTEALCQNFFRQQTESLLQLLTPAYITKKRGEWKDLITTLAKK
TRAIL sens C8: viability loss with TRAIL in NB7+C8 cells, primary screen, TRAIL sensitizer project, cell-based, ATPlite luminescence; inhibition (viability loss, TRAIL sensitization), % at 10 µM; actives 1% (n = 360,000);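 active = compounds causing at least 50% loss of cell viability in the single-dose screen, relative to plate controls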
SENP8 block-2: SENP8 protease inhibitors, primary screen, biochemical, luminescence | Sentrin-specific protease 8 (Homo sapiens), Q96LD8 | purified SENP8, Z-RLRGG-aminoluciferin cleavage | inhibition, % at 10 µM | actives 1.2% (n = 330,000) | AID 2540, 2010; in the data active = inhibition above about 50%
SENP6 inh: SENP6 protease inhibitors, primary screen, biochemical, luminescence, uHTS; inhibition, % at 10 µM; actives 1.8% (n = 330,000); Recombinant SENP6 catalytic domain, aminoluciferin luminescence; Sentrin-specific protease 6 (Homo sapiens), Q9GZR1; AID 2599, 2010;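 active = inhibition above about 50% at the single tested dose, limit read from the data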;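 also: plate controls were DMSO wells with enzyme for no effect and DMSO wells lacking enzyme for full effect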
SENP7 block: SENP7 protease inhibitors, primary screen, biochemical, luminescence, uHTS. inhibition, % at 5 µM. actives 1.5% (n = 330,000). Sentrin-specific protease 7 (Homo sapiens), Q9BQF6. recombinant SENP7, Z-RLRGG-aminoluciferin luminescence, 40 min;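 active = inhibition above about 50% at the single test dose, limit read from the data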;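 also: plate controls were DMSO with enzyme for no effect and no enzyme buffer wells for full effect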
Target sequence (Q9BQF6 706-1050 limits assumed): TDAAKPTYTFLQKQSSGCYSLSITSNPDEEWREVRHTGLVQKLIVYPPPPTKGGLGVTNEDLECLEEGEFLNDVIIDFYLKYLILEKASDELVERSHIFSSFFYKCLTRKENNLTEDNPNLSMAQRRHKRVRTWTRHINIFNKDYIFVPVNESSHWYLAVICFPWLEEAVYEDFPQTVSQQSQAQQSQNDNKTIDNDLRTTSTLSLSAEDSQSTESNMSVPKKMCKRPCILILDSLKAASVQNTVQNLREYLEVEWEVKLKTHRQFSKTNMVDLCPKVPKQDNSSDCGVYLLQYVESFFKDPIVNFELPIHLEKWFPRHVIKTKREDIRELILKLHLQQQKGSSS
PPC-1+TRAIL kill: compounds killing PPC-1 cancer cells with TRAIL present, primary screen, TRAIL potentiator project, ATPLite luminescence, uHTS; actives 0.41% (n = 220,000); PPC-1 cells + TRAIL, ATPLite viability luminescence; cell killing (% activity), % at 4 µM or 5 µM; AID 1443, 2008;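 active = cell killing above 50% in the first pass at 4 µM, then a duplicate retest at 5 µM averaging 50% or more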;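 also: plate controls were cells with TRAIL plus DMSO for no effect and medium-only wells lacking cells for full effect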
SENP8 conf: SENP8 protease inhibitors, retest, confirmation, biochemical, luminescence, single concentration. shares compounds with SENP7 block. Recombinant SENP8, Z-RLRGG-aminoluciferin luminescence, 60 min. inhibition, % at 12.5 µM. actives 40% (n = 6,200). AID 488912, 2010;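 active = mean inhibition across replicates above about 50%, limit read from the data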
SENP6 confirm: SENP6 protease inhibitors, confirmation, biochemical, luminescence, single concentration. AID 488915, 2010. recombinant SENP6, Z-RLRGG-aminoluciferin luminescence. actives 58% (n = 6,200). inhibition, % at 12.5 µM. shares compounds with SENP7 block
SENP7 conf: SENP7 protease inhibitors, retest, confirmation, biochemical, luminescence, single concentration. shares compounds with SENP7 block. recombinant SENP7, Z-RLRGG-aminoluciferin luminescence, 40 min. inhibition, % at 12.5 µM. actives 69% (n = 6,200)
Casp3 SENP sel: caspase-3 protease inhibitors, confirmation, selectivity assay for SENP inhibitor project, biochemical, single concentration. shares compounds with SENP7 block. AID 488918, 2010. inhibition, % at 12.5 µM. purified caspase-3, Z-DEVD-aminoluciferin luminescence, 60 min. actives 60% (n = 6,200);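 active = mean inhibition above about 50%, limit read from the data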;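 also: plate controls were enzyme with DMSO for no effect and wells without caspase-3 for full effect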
SENP luc ctr: interferes with luciferase luminescence in SENP counter-screen; shares compounds with SENP7 block; Pre-incubated SENP8/Z-RLRGG-aminoluciferin, luciferase luminescence interference; inhibition, % at 12.5 µM; actives 39% (n = 6,200); AID 488919;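 active = mean inhibition above about 50% when retested at one dose, limit read from the data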;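 also: plate controls were DMSO wells with completed reaction for no effect and substrate without enzyme for full effect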
* = called active by the depositor. Shown are actives, neighbours in structure and some others; about 3% of the full set was active somewhere.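 The calls were made as follows, unless noted: active = mean inhibition above about 50% in the one-dose retest (limit read from the data); inactive = the rest.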

For COc1ccc(C(=O)COC(=O)c2ccccc2O)c(OC)c1 the results were SENP8 block-1 -20, TRAIL sens C8 13, SENP8 block-2 31, SENP6 inh 51*, SENP7 block 43, SENP8 conf 51*, SENP6 confirm 44, SENP7 conf 37, Casp3 SENP sel 28 and SENP luc ctr 29.
`CN(C)S(=O)(=O)c1cccc(-c2cn3cc(Cl)ccc3n2)c1` gave SENP8 block-1 -134, TRAIL sens C8 18, SENP8 block-2 -15, SENP6 inh -6, SENP7 block -8 and PPC-1+TRAIL kill 20.
Screening CCCCC(=O)c1ccc(OC(=O)c2ccc([N+](=O)[O-])cc2)cc1 returned SENP8 block-1 16 and TRAIL sens C8 -10.
For COc1ccc(-n2c(C)cc(C(=O)COC(=O)c3ccc(O)cc3O)c2C)cc1 the results were SENP8 block-1 4, TRAIL sens C8 12, SENP8 block-2 -1, SENP6 inh 5 and SENP7 block 1.
CC(=O)/C(=N/Nc1ccc(Br)cc1)N1CCCc2ccccc21 was read as SENP8 block-1 33, TRAIL sens C8 6, SENP8 block-2 3, SENP6 inh -9, SENP7 block 5 and PPC-1+TRAIL kill 8.
O=C(C1CC(c2ccccc2O)=NO1)N1CCc2ccccc2C1 (stereo not given) was read as SENP8 block-1 4, TRAIL sens C8 2, SENP8 block-2 -6, SENP6 inh -14, SENP7 block 5 and PPC-1+TRAIL kill 14.
For CC1(OC(=O)C2CCCC2)C(=O)C=C2C=C3CCCN3C=C2C1=O (stereo not given) the results were SENP8 block-2 3, SENP6 inh 0 and SENP7 block 6.
`CC(=O)Nc1cccc(-c2csc(C(C)(NC(C)=O)c3ccccc3)n2)c1` (stereo not given) gave SENP8 block-1 7 and TRAIL sens C8 -6.
For CC(=O)c1cnc(Nc2cccc(Cl)c2Cl)s1 the results were SENP8 block-1 -270, TRAIL sens C8 -3, SENP8 block-2 41, SENP6 inh 53*, SENP7 block 48, PPC-1+TRAIL kill -4, SENP8 conf 62*, SENP6 confirm 58*, SENP7 conf 86*, Casp3 SENP sel 61* and SENP luc ctr 5.
Screening Brc1ccc(-c2ncc(-c3ccccc3)cn2)cc1 returned SENP8 block-1 18, TRAIL sens C8 10, SENP8 block-2 20, SENP6 inh 7, SENP7 block 74*, PPC-1+TRAIL kill -2, SENP8 conf 11, SENP6 confirm 12, SENP7 conf -6, Casp3 SENP sel -3 and SENP luc ctr -2.
For O=C1CC(=O)Nc2cc(S(=O)(=O)N3CCOc4ccc(Cl)cc43)ccc2N1 the results were SENP8 block-1 11, TRAIL sens C8 -7, SENP8 block-2 -16, SENP6 inh -12 and SENP7 block -12.
CCOc1ccc(NC(=O)CN2C(=O)NC(CCc3ccccc3)C2=O)cc1OCC (stereo not given) was read as SENP8 block-1 10, TRAIL sens C8 -15, SENP8 block-2 -7, SENP6 inh 68*, SENP7 block 1, SENP8 conf 9, SENP6 confirm 3, SENP7 conf -3, Casp3 SENP sel -3 and SENP luc ctr -8.
O=C(NCCCN1CCCC1=O)C(=O)NCC1OCCCN1S(=O)(=O)c1cc(F)ccc1F (stereo not given) was read as SENP8 block-1 4, TRAIL sens C8 2, SENP8 block-2 1, SENP6 inh 7 and SENP7 block 14.
`Cc1ccc(F)cc1NC(=O)c1sc2ncn(CC(=O)N3CCN(c4ccccn4)CC3)c(=O)c2c1C` gave SENP8 block-1 16, TRAIL sens C8 -18, SENP8 block-2 2, SENP6 inh -7 and SENP7 block -4.
`CCOC(=O)[C@]12CCC=C1N(Cc1ccccc1)C(=O)[C@H](CC(=O)NCC13CC4CC(CC(C4)C1)C3)C2` gave SENP8 block-1 8 and TRAIL sens C8 -14.
Screening N#Cc1cc2ccc(N3CCOCC3)cc2cc1C#N returned SENP8 block-1 -280, TRAIL sens C8 18, SENP8 block-2 88*, SENP6 inh 91*, SENP7 block -7, PPC-1+TRAIL kill 8, SENP8 conf 15, SENP6 confirm 22, SENP7 conf 3, Casp3 SENP sel 4 and SENP luc ctr -2.
`CCn1c(O)c(N=Nc2ccc3ccccc3n2)c2ccccc21` gave SENP8 block-1 39, TRAIL sens C8 7, SENP8 block-2 94*, SENP6 inh 95*, SENP7 block 97*, PPC-1+TRAIL kill 3, SENP8 conf 18, SENP6 confirm 23, SENP7 conf 98*, Casp3 SENP sel 30 and SENP luc ctr 6.
CC(C)(C)c1ccc(C(=O)NCCOc2ccccc2)cc1 was read as SENP8 block-1 5, TRAIL sens C8 15, SENP8 block-2 38, SENP6 inh 57*, SENP7 block 54*, SENP8 conf -5, SENP6 confirm 36, SENP7 conf 80* and SENP luc ctr -1.
`CC1CCC2C(=O)N(c3ccc(S(=O)(=O)c4ccccc4)cc3)C(=O)C2C1` (stereo not given) gave SENP8 block-1 -1, TRAIL sens C8 17, SENP8 block-2 -8, SENP6 inh -4, SENP7 block -3 and PPC-1+TRAIL kill 27.

Source: PubChem BioAssay (Sanford-Burnham Center for Chemical Genomics)
